Activity calls are given as the source filed them. Unless noted, how the calls were made is not given here.
Tests used:
[1] = HepG2 liver cancer cell viability effects, profiling panel, resazurin fluorescence, 24 h, PK04 Diversity Set (AID 1172); details: higher = more signal
[2] = basal S. cerevisiae growth modulation, no modifier, primary screen, OD600, strain BY4716, 24 h, basal condition (AID 1173); details: OD600, 24 h, higher = more signal, called active from +8 up or from −8 down
[3] = MM1S myeloma cell viability, profiling panel, resazurin fluorescence, basal, 24 h, PK04 Diversity Set (AID 1174); details: higher = more signal, called active from +8 up or from −8 down;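 further: MM1S multiple myeloma cell line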
[4] = target: Dihydroorotate dehydrogenase (quinone), mitochondrial (Plasmodium falciparum (isolate 3D7)) (UniProt Q08210); test: PfDHODH enzyme inhibitors, primary screen, biochemical, C-terminal His tag, absorbance 600 nm (AID 1175); details: DCIP absorbance 600 nm, higher = more signal, called active from +8 up or from −8 down;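 further: recombinant parasite enzyme with a five histidine tag at its C terminus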
Dihydroorotate dehydrogenase (quinone), mitochondrial (Plasmodium falciparum (isolate 3D7)), sequence (Q08210 whole entry, looked up): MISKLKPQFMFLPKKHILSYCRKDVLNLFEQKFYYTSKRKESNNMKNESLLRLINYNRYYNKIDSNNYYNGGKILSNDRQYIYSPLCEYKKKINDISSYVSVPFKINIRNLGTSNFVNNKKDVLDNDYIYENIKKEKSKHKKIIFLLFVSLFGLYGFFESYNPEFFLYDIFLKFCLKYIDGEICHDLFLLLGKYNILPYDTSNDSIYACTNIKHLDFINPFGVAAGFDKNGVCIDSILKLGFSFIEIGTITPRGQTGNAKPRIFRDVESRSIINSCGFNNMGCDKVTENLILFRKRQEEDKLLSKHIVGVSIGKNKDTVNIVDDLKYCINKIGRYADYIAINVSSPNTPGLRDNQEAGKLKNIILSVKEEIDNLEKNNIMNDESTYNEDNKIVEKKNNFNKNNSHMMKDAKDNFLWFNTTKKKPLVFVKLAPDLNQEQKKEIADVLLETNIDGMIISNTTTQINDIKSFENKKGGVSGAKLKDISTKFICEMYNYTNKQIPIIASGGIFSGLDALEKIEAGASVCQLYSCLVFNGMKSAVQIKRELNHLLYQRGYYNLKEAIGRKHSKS

[5] = P. aeruginosa biofilm formation inhibitors, primary screen, strain PAO1, LB-PBS medium, absorbance 600 nm (AID 1176); details: P. aeruginosa PAO1 growth/biofilm, A600, 12 h; higher = more signal
[6] = S. cerevisiae RM11-1a growth modifiers, primary screen, strain RM11-1a, OD600, basal, 24 h (AID 1177); details: OD600, 24 h, higher = more signal, called active from +8 up or from −8 down;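 further: cultures grown under basal conditions with no added stressor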
[7] = E. coli acrAB mutant growth effects, primary screen, E. coli filamentation inducers, strain DRC39, OD650, 24 h (AID 1178); details: higher = more signal, called active from +8 up or from −8 down;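 further: growth measured as culture turbidity by optical density at 650 nm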
[8] = E. coli acrAB mutant growth effects, primary screen, E. coli filamentation inducers, strain DRC39, OD650, 48 h (AID 1179);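 further: screen aims at cell division blockers that make cells filament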; details: E. coli DRC39 delta-acrAB growth, higher = more signal, called active from +8 up or from −8 down
[9] = RPMI8226 myeloma cell viability, profiling panel, resazurin fluorescence, basal, 24 h, PK04 Diversity Set (AID 1180); details: higher = more signal;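 further: RPMI8826 multiple myeloma cell line at 5000 cells per well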
[10] = target: E3 ubiquitin-protein ligase XIAP (Homo sapiens) (UniProt P98170); test: XIAP binders, primary screen, biophysical, small-molecule microarray, fluorescence 635 nm (AID 1181); details: small-molecule microarray binding, higher = more signal;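 further: score merges 667 nm emission and signal to noise over triplicate slides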
E3 ubiquitin-protein ligase XIAP (Homo sapiens), sequence (P98170 whole entry, looked up): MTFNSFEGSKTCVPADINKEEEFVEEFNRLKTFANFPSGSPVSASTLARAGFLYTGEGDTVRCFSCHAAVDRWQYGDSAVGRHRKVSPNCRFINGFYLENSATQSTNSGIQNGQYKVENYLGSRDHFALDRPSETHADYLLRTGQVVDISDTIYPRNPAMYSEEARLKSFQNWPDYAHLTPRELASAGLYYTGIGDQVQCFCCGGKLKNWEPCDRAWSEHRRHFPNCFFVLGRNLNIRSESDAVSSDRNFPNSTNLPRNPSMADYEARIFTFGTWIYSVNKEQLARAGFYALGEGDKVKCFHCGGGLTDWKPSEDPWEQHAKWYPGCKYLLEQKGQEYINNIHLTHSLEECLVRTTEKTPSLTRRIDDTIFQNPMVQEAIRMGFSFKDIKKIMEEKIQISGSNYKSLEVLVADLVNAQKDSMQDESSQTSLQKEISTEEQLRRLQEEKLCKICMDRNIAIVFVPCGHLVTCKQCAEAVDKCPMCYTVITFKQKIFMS

[11] = test system: XIP peptide (Xip251-270) binding; test: small-molecule binders of XIP peptide, primary screen, biochemical, small-molecule microarray, fluorescence 635/667 nm, 0.1 µg/mL protein (AID 1182); details: fluorescent protein binding, 635 nm, higher = more signal, called active from +8 up or from −8 down
[12] = test system: XIP peptide (Xip251-270); test: small-molecule binders of XIP peptide, primary screen, biochemical, small-molecule microarray, fluorescence 635/667 nm, 0.5 µg/mL protein (AID 1183); details: small-molecule microarray binding, fluorescence 635 nm; higher = more signal
[13] = Plasmodium falciparum growth inhibition, primary screen, strain 3D7, DAPI fluorescence, 100 nL (AID 1184);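 further: parasites grown inside human red blood cells in medium with human serum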; details: P. falciparum 3D7 growth, 3 d, higher = more signal
[14] = target: Homeobox protein Hox-A13 (Mus musculus) (UniProt Q62424); test: inhibitors of HoxA13-DNA binding, primary screen, biochemical, fluorescence polarization, labeled oligonucleotide (AID 1185); details: 15 min, higher = more signal, called active from +8 up or from −8 down
Homeobox protein Hox-A13 (Mus musculus), sequence (Q62424 whole entry, looked up): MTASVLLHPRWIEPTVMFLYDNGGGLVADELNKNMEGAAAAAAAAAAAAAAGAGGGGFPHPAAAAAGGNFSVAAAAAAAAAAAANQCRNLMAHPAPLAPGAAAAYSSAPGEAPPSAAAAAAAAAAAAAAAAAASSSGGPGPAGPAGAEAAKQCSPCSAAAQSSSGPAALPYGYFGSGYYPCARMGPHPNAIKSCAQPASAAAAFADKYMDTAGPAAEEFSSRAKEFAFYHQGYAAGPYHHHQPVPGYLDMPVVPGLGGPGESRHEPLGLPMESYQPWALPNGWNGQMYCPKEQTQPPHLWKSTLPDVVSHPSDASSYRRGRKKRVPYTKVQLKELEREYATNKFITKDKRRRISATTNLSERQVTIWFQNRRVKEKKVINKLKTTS

[15] = inhibitors of hydroxyurea-induced Chk1 phosphorylation, primary screen, imaging, HeLa, phospho-Chk1 antibody, percent positive cells (AID 1186); details: hydroxyurea-induced phospho-Chk1 immunofluorescence imaging, higher = more signal
[16] = inhibitors of hydroxyurea-induced Chk1 phosphorylation, primary screen, imaging, HeLa, phospho-Chk1 nuclear intensity (AID 1187); details: hydroxyurea-induced phospho-Chk1 immunofluorescence imaging, higher = more signal

Compound | z-score [1] | z-score [2] | z-score [3] | composite z-score [4] | z-score [5] | z-score [6] | z-score [7] | z-score [8] | z-score [9] | composite z-score [10] | composite z-score [11] | composite z-score [12] | z-score [13] | z-score [14] | z-score [15] | z-score [16]
COc1ccc(-c2nc(-c3ccccc3)c3c(c2C)CO[Si]3(C(C)C)C(C)C)cn1 | 0.539 | 0.232 (inactive) | 0.151 (inactive) | 0.366 (inactive) | 1.35 (inactive) | -0.278 (inactive) | -0.512 (inactive) | -0.329 (inactive) | -0.82 | -0.0943 | -0.447 (inactive) | -0.447 | 0.193 | -3.37 (inactive) | 0.0411 (inactive) | 0.126 (inactive)
O=C1O[C@@H](c2ccccc2)[C@@H](c2ccccc2)N2[C@@H](c3ccc(OCCO)cc3)[C@]3(C(=O)Nc4ccccc43)[C@@H](C(=O)O)[C@H]12 | -0.273 | -0.624 (inactive) | 0.432 (inactive) | -1.09 (inactive) | 0.449 (inactive) | -0.66 (inactive) | 0.468 (inactive) | -0.513 (inactive) | 0.441 | -0.0339 | 0.442 (inactive) | -0.105 | -1.29 | -6.16 (inactive) | -0.33 (inactive) | -0.413 (inactive)
CC(C)Cc1ccc(CN2CC[C@@H](NC(=O)Nc3ccccc3)C2)cc1 | -5.14 | -17.3 (active) | -9.38 (active) | 0.545 (inactive) | 0.294 (inactive) | -4.95 (inactive) | 0.451 (inactive) | -0.748 (inactive) | -4.87 | -0.209 | -0.243 (inactive) | -0.238 | -1.51 | 0.339 (inactive) | 0.146 (inactive) | 0.459 (inactive)
CC(CO)N1C(=O)[C@@H]2[C@H]3C(=O)OCC=C[C@H]3OC23C=CCN(C(C)(C)C)C(=O)[C@@H]13 (stereo partly drawn) | 0.0792 | 0.0031 (inactive) | -0.555 (inactive) | -1.08 (inactive) | -0.401 (inactive) | -0.505 (inactive) | -0.554 (inactive) | -0.762 (inactive) | -0.794 | 0.252 | -0.316 (inactive) | 0.0576 | 0.293 | -5.22 (inactive) | 0.0116 (inactive) | -0.602 (inactive)
C=CCC(OC(C)=O)[C@@H]1[C@@H](N(Cc2cccc3ccccc23)C(=O)Cc2ccc(F)cc2)c2cc(OCCCO)ccc2N1C(=O)c1ccc2ccccc2n1 (stereo partly drawn) | -0.157 | 0.0526 (inactive) | 0.263 (inactive) | 0.451 (inactive) | 0.501 (inactive) | -0.142 (inactive) | -0.406 (inactive) | 0.0816 (inactive) | 0.493 | 0.357 | -0.533 (inactive) | -0.272 | -2.13 | -1.34 (inactive) | -0.172 (inactive) | -0.761 (inactive)
Cc1ccc(S[C@]2(C(=O)O)CC(=O)N(C3Cc4ccccc4C3)[C@@H]2c2ccc(CO)cc2)cc1 | -0.684 | -0.528 (inactive) | -0.444 (inactive) | -1.03 (inactive) | 1.15 (inactive) | -0.157 (inactive) | -0.185 (inactive) | -0.108 (inactive) | -0.396 | -0.205 | 1.36 (inactive) | -0.669 | 1.58 | -3.97 (inactive) | 0.172 (inactive) | 0.129 (inactive)
C=C(/C(=C/C[C@H](OC(=O)c1ccncc1)c1ccc(CO)o1)c1cc(C(=O)OC)ccc1OC)C(C)C | -0.154 | -0.368 (inactive) | -0.797 (inactive) | -0.913 (inactive) | 1.38 (inactive) | 0.112 (inactive) | -0.825 (inactive) | -0.655 (inactive) | -0.9 | -0.124 | 0.0474 (inactive) | 0.554 | -0.114 | -5.26 (inactive) | -0.291 (inactive) | -0.218 (inactive)
C=C(COC)C(=O)CC[C@@H](OC(=O)c1cccnc1)c1ccc(OCCO)cc1 | 0.379 | -16 (active) | 0.556 (inactive) | -3.49 (inactive) | 0.178 (inactive) | -0.499 (inactive) | 0.864 (inactive) | 0.441 (inactive) | 0.221 | -0.184 | -0.344 (inactive) | 0.481 | 0.415 | -4.4 (inactive) | -0.0647 (inactive) | -0.573 (inactive)
C=CCOC(=O)[C@H]1[C@@H]2C(=O)O[C@@H](c3ccccc3)[C@@H](c3ccccc3)N2[C@@H](c2ccc(OCCOC(=O)[C@@H]3C[C@@H]4C(=O)N[C@@H](CCCCNC(C)=O)C(=O)N4[C@@H]3c3ccc(O)cc3)cc2)[C@]12C(=O)Nc1ccc(I)cc12 | -0.634 | 1.46 (inactive) | -1.77 (inactive) | 0.158 (inactive) | 1.55 (inactive) | 0.925 (inactive) | -0.508 (inactive) | -1.25 (inactive) | -0.533 | 0.026 | 0.875 (inactive) | 0.811 | -1.96 | -0.356 (inactive) | -0.235 (inactive) | 0.0348 (inactive)
COC(=O)c1ccc([C@H](NC(=O)c2ccco2)[C@]2(C)C[C@H]2C2CCCCC2)cc1 | -2.18 | 1.23 (inactive) | -0.806 (inactive) | -0.751 (inactive) | 0.619 (inactive) | 0.158 (inactive) | -0.827 (inactive) | -0.565 (inactive) | -2.26 | -0.0668 | -0.235 (inactive) | -0.727 | -0.414 | -2.66 (inactive) | 0.089 (inactive) | -0.229 (inactive)
COC(=O)[C@@]1(Cc2ccc(OC)cc2)[C@@H]2C(=CC(=O)[C@H]2CC(=O)C(=O)N(C)C)CN1C(=O)c1ccccc1 | -1.2 | 1.61 (inactive) | -2.16 (inactive) | -0.626 (inactive) | 2.16 (inactive) | 0.625 (inactive) | -0.575 (inactive) | -0.798 (inactive) | -3.26 | 0.22 | 0.0312 (inactive) | 0.739 | -1.73 | -3.95 (inactive) | -0.246 (inactive) | -0.0503 (inactive)
COCCOC(=O)N1C(=O)[C@@]2(c3cc(C#CC4=CCCCC4)ccc31)[C@H](c1ccccc1OCCO)N1[C@H](c3ccccc3)[C@H](c3ccccc3)OC(=O)[C@H]1[C@@H]2C(=O)N1CCCCCCC1 | 0.133 | 1.86 (inactive) | -4.58 (inactive) | 0.668 (inactive) | 0.365 (inactive) | 2.01 (inactive) | 0.105 (inactive) | -1.32 (inactive) | -3.11 | -0.0663 | 0.549 (inactive) | 0.688 | -2.05 | 4.13 (inactive) | 0.234 (inactive) | 0.347 (inactive)
C[C@@H]1ON(c2ccc(C(=O)OC(C)(C)C)cc2)[C@H](c2ccc(O)cc2)[C@H]1C(=O)N1C(=O)OC[C@H]1Cc1ccccc1 | -1.61 | 0.479 (inactive) | -1.04 (inactive) | 0.771 (inactive) | 0.212 (inactive) | 0.351 (inactive) | -0.682 (inactive) | -0.118 (inactive) | -0.687 | -0.13 | 0.047 (inactive) | 0.599 | -0.393 | -3.64 (inactive) | -0.0209 (inactive) | -0.154 (inactive)
CC(C)[Si](C#CCCCC#N)(O[C@H](c1ccccc1)c1cn([C@H](CO)Cc2ccccc2)nn1)C(C)C | 0.374 | -9.13 (active) | 0.288 (inactive) | -0.804 (inactive) | 1.44 (inactive) | -1.8 (inactive) | 0.178 (inactive) | 0.362 (inactive) | 0.289 | -0.111 | 0.0339 (inactive) | 0.283 | 0.0921 | -0.999 (inactive) | -0.43 (inactive) | -1.05 (inactive)
O=C1O[C@@H](c2ccccc2)[C@@H](c2ccccc2)N2[C@@H](c3ccc(O)cc3)[C@]3(C(=O)Nc4ccc(C#CC5=CCCCC5)cc43)[C@@H](C(=O)NC[C@H](O)c3ccccc3)[C@H]12 | -0.705 | -0.593 (inactive) | -3.09 (inactive) | -0.609 (inactive) | 1.6 (inactive) | 2.43 (inactive) | 0.0087 (inactive) | 0.939 (inactive) | -6.69 | -0.0397 | 0.662 (inactive) | 0.772 | -0.369 | 0.986 (inactive) | -0.384 (inactive) | -0.016 (inactive)
C=CCC(OC(C)=O)[C@@H]1[C@@H](N(Cc2cccc3ccccc23)C(=O)c2cccc3ccccc23)c2cc(OCCCO)ccc2N1C(=O)c1ccc(-c2ccccc2)cc1 (stereo partly drawn) | -0.333 | 0.134 (inactive) | -1 (inactive) | 0.136 (inactive) | -0.309 (inactive) | -0.56 (inactive) | 0.161 (inactive) | -0.123 (inactive) | -0.569 | -0.232 | 0.71 (inactive) | 0.686 | -2.37 | -1.52 (inactive) | 0.305 (inactive) | 0.466 (inactive)
C=CCNC(=O)[C@H]1[C@@H]2C(=O)O[C@@H](c3ccccc3)[C@@H](c3ccccc3)N2[C@@H](c2ccc(O)cc2)[C@]12C(=O)Nc1ccc(C#CC3(O)CCCCCC3)cc12 | 0.435 | -0.989 (inactive) | -0.514 (inactive) | 0.19 (inactive) | 1.45 (inactive) | -0.596 (inactive) | 0.186 (inactive) | -0.11 (inactive) | -0.458 | -0.0622 | 0.692 (inactive) | 0.466 | -0.372 | -3.96 (inactive) | -0.165 (inactive) | -0.244 (inactive)
C[N+](C)(C)CCCC[C@@H]1NC(=O)[C@H]2C[C@@H](C(=O)NCCCCCCN)[C@@H](c3ccc(O)cc3)N2C1=O | -0.132 | 0.252 (inactive) | 0.99 (inactive) | 0.302 (inactive) | -0.515 (inactive) | 1.18 (inactive) | -0.231 (inactive) | -0.185 (inactive) | 0.976 | -0.0286 | -0.465 (inactive) | 0.825 | -0.104 | -1.61 (inactive) | 0.181 (inactive) | 0.0555 (inactive)

Reference: PubChem BioAssay
